LEDGF integ inh = blocks HIV-1 LEDGF/p75-dependent DNA integration. TR-FRET IN-LEDGF/p75 DNA integration, Eu/Cy5. inhibition, % at 3.7 µM. 0.64% of 370,000 active;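 active = inhibition above the screen-wide mean plus 3 SD, cut at about 13% in these data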;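 note: signal is the Cy5 over europium emission ratio at 671 and 618 nm; 0% = plate median of compound wells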
MBD2 DNA inh = inhibitors of human MBD2 binding to methylated oligonucleotide; 0.31% of 370,000 active; AID 686964; inhibition, % at 4.4 µM; Q9UBB5; TR-FRET; in the data active = inhibition above about 13%
UHRF1 binding = human UHRF1 methylated DNA binding inhibitors; UHRF1 binding to methylated oligo, TR-FRET; inhibition, % at 4.4 µM; 0.75% of 370,000 active; Q96T88; in the data active = inhibition above about 21%;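 note: UHRF1 SRA domain binding a hemimethylated CpG hairpin DNA probe; 0% = median of test compound wells and 100% = reference inhibitor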
PG9 binder = PG9 antibody binding by small molecule. TR-FRET gp120-PG9 antibody binding. inhibition, % at 6.7 µM. AID 624416. 0.43% of 360,000 active; in the data active = inhibition above about 8.5%
rCAG binder = molecules binding r(CAG) RNA repeats. r(CAG) RNA repeat, TO-PRO-1 dye displacement fluorescence. inhibition, % at 3 µM. 1.3% of 370,000 active. AID 651821;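 active = inhibition above the plate cutoff, the mean of all test compounds on that plate plus 3 SD, cut at about 35% in these data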;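 note: 0% = DMSO alone and 100% = 100 µM mitoxantrone as full dye displacement; higher means more dye released from RNA so lower well fluorescence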
DNMT1 block = DNMT1 (human) enzyme inhibition | DNMT1 molecular beacon, Hinp1I cleavage, fluorescence | inhibition (reported as % activation of signal), % at 10 µM | 0.83% of 360,000 active | AID 588458; in the data active = inhibition above about 50%
Target sequence (P26358 504-1616 limits assumed): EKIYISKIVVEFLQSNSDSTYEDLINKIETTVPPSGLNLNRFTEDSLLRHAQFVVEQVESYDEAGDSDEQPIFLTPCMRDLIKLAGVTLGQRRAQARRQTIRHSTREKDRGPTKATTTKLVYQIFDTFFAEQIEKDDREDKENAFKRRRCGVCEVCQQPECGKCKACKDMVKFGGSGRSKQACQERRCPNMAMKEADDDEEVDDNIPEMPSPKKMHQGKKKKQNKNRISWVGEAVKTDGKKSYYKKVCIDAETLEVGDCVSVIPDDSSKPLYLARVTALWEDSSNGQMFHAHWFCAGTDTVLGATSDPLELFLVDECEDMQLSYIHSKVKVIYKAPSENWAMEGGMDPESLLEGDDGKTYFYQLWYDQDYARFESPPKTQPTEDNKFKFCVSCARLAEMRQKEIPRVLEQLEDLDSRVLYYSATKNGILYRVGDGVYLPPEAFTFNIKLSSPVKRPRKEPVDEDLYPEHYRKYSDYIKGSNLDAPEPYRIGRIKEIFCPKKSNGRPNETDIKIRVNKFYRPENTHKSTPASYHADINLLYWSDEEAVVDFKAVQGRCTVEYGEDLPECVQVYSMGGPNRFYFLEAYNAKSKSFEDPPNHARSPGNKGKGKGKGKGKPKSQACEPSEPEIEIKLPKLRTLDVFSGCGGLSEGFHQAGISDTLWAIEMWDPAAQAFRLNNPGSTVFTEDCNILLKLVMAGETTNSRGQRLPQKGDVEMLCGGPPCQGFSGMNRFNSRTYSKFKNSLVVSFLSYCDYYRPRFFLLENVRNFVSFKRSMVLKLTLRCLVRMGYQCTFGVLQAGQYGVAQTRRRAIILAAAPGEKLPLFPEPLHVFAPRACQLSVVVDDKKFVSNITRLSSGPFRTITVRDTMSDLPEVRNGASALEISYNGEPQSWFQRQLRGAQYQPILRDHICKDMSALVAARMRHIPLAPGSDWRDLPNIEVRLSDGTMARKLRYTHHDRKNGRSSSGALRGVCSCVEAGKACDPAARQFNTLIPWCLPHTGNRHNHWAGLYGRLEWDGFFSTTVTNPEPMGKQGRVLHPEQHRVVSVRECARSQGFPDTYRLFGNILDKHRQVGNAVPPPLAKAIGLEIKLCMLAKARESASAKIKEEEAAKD
rCAG binder conf = r(CAG) RNA repeat binding, confirmation; shares compounds with rCAG binder; TO-PRO-1 dye displacement fluorescence; inhibition, % at 3 µM; 70% of 4,300 active;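 active = inhibition above a per-plate cutoff, the mean inhibition of sample wells plus 3 SD, cut at about 35% in these data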;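 note: loss of TO-PRO-1 fluorescence as compound displaces dye from 1x1 AA loop RNA; 0% = DMSO only wells and 100% = 100 µM mitoxantrone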
DNA CAG counter = counter-screen for rCAG RNA binders: DNA CAG dye complex inhibitors; inhibition, % at 3 µM; shares compounds with rCAG binder; d(CAG) DNA oligo TO-PRO-1 dye displacement, fluorescence; 94% of 4,300 active;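 active = inhibition above its plate's cutoff, the mean test-well inhibition plus 3 SD, cut at about 4.8% in these data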;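 note: 0% = DNA dye mix with DMSO and 100% = 100 µM mitoxantrone; hits displace the dye from DNA and so lower well fluorescence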
An asterisk follows results filed as active; . = no result shown. Only some compounds are listed: those with a hit (about 3.5% of all), similar ones and a draw of the others.

SMILES	LEDGF integ inh	MBD2 DNA inh	UHRF1 binding	PG9 binder	rCAG binder	DNMT1 block	rCAG binder conf	DNA CAG counter
COc1cc(C=NNC(=O)c2ccccc2NS(=O)(=O)c2cccs2)cc(OC)c1O	2.9	-4.1	-2.6	-0.7	42.4*	-0.8	50.9*	12.0*
N#Cc1c(-c2ccccc2)cc(-c2ccccc2)nc1SCC(=O)NCC(=O)O	1.8	0.5	-0.6	2.1	41.4*	-2.5	37.2*	10.0*
COc1ccccc1C(=O)Nn1c(C)nc2ccccc2c1=O	3.3	-5.3	-1.2	0.1	-2.3	2.2	.	.
Brc1cccc(-c2nc3ccc(Br)cn3c2Cc2ccccc2)c1	-1.6	1.6	4.2	2.9	48.7*	34.3	11.6	6.2*
CN1CCN(CCCNCc2cn(CCC#N)c3ccccc23)CC1	4.7	-0.4	-0.4	0.0	1.3	-17.9	.	.
COCCNC(=O)C(c1ccc(F)cc1)N(CCOC)C(=O)CCC(=O)Nc1nccs1 (stereo unspecified)	1.6	4.2	14.7	-3.2	-3.4	-0.6	.	.
CCOc1ccc(NS(=O)(=O)c2ccc(NS(=O)(=O)c3ccccc3)cc2)cc1	-3.2	-0.5	1.9	-1.0	36.4*	2.5	18.7	2.5
Cc1cc(C(=O)NCc2ccc(Cl)cc2)n(-c2ccccc2)n1	-2.0	-6.5	2.6	3.3	-4.0	0.2	.	.
N#Cc1c(NC(=O)Cn2cnc3ccccc3c2=O)oc(-c2ccccc2)c1-c1ccccc1	5.2	0.7	-0.5	-0.4	43.3*	-7.0	33.6	13.6*
O=C(Nc1ccccc1C(=O)O)/C(=C/c1ccc(Cl)cc1Cl)NC(=O)c1ccco1	1.3	-8.8	1.1	0.3	52.1*	4.0	26.5	6.0*
COc1ccccc1NC(=O)CC(=O)c1cccc([N+](=O)[O-])c1	2.2	-1.3	-2.4	-2.2	12.0	-0.1	.	.
COc1ccc(CN2CN3Cc4cc(F)ccc4C3CS2(=O)=O)cc1 (stereo unspecified)	0.7	1.2	-1.1	.	1.5	.	.	.
CCN(CC(=O)Nc1c(F)cccc1F)C(=O)c1ccc2c(c1)S(=O)(=O)N=C1CCCCCN12	-1.2	1.6	-0.7	2.2	-1.9	2.2	.	.
CCOC(=O)C=C(OC(=O)c1ccc(OC)cc1)c1ccccc1	-8.0	1.2	-0.1	0.2	0.6	0.5	.	.
COc1ccc(-c2nnc(SCc3c(F)cccc3F)n2N)cc1	-0.7	-7.4	2.1	.	1.1	.	.	.
COC(=O)C1CN(Cc2cn(Cc3ccc(OC)cc3)nn2)CCS(=O)(=O)N1Cc1ccc(OC)cc1 (stereo unspecified)	-2.4	-1.2	6.8	.	7.2	.	.	.
CN(C)CCN(C)C1CN(Cc2ccc([N+](=O)[O-])cc2)S(=O)(=O)C1 (stereo unspecified)	2.2	-1.8	-4.2	-0.2	5.5	-3.6	.	.
O=C(NCc1ccccc1Cl)C1CCCN(c2nc3ccccc3o2)C1 (stereo unspecified)	0.3	-1.2	2.3	.	1.6	.	.	.
O=C(CSc1n[nH]c(-c2ccc(S(=O)(=O)N3CCCCC3)cc2)n1)Nc1nccs1	-0.3	3.3	0.9	-0.2	39.3*	3.0	36.3*	9.0*
CCn1c(CNC(=O)c2cccs2)n[nH]c1=S	-0.2	-4.4	-0.1	0.7	-3.9	-1.9	.	.
COc1cc(/C=N/NC(=O)Cc2nnc(NC(=O)c3ccccc3)s2)ccc1O	2.8	2.1	-1.5	-2.0	37.9*	0.8	14.7	7.5*
CC(C)(C)c1ccc(NC(=O)COC(=O)c2ccc(NS(=O)(=O)c3ccc(F)c(F)c3)cc2)cc1	-0.7	0.3	3.2	-1.9	70.1*	5.9	66.8*	24.1*
CC(C)(C)c1ccc(S(=O)(=O)NC(=O)C2(C)CCN2C(=O)Cc2ccccc2Cl)cc1 (stereo unspecified)	1.0	-1.6	1.2	-0.5	47.0*	0.3	56.1*	20.6*
S=C(Nc1ccc(Cl)c(Cl)c1)N1CCCC1	-4.8	5.1	0.7	-0.6	-1.9	-0.2	.	.
CCCCn1c(N)c(N(CCOC)C(=O)c2cc(S(=O)(=O)N3CCCCC3)ccc2Cl)c(=O)[nH]c1=O	0.8	-4.0	-0.7	0.2	-0.3	1.1	.	.
Cc1ccc(OCC(=O)Nc2ccc(S(=O)(=O)Nc3onc(C)c3C)cc2)cc1	0.9	1.0	-0.7	-3.0	26.6	2.1	.	.

High-throughput results deposited in PubChem BioAssay by several laboratories.
